Screens deposited in PubChem BioAssay by National Center for Advancing Translational Sciences (NCATS).
NPSR antagonist = antagonists of human neuropeptide S receptor cAMP signaling. actives 1% (n = 220,000). CHO-NPSR cells, cAMP TR-FRET, antagonist mode. Potency, µM (titrated, usually from 38.3 µM), inactives show top-dose activity change, negative = inhibition, usual class: inhibitors. AID 1461. Q6W5P4; note: potency is the fitted concentration of half-maximal effect; nearly all actives have a fitted effect of over 50% in size
JMJD2E inh = blocks human JMJD2E demethylase activity. AID 2147. JMJD2E catalytic domain, FDH-coupled NADH fluorescence (FDH is formaldehyde dehydrogenase). Potency, µM (series often up to 57.1 µM), for inactives: top-dose activity change, negative = inhibition, usual class: inhibitors. actives 1.6% (n = 230,000); active = well fitted inhibition curve with a large enough effect, not every such curve was filed as active; inconclusive = small, poorly fitted or top-dose-only effect, or another doubt; inactive = no such curve, though single readings can be large or run the other way;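 note: potency is the fitted concentration of half-maximal effect; 0% = wells with enzyme and -100% = buffer wells without enzyme; nearly all actives have a fitted effect of over 50% in size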
Target sequence (B2RXH2 1-337 limits assumed): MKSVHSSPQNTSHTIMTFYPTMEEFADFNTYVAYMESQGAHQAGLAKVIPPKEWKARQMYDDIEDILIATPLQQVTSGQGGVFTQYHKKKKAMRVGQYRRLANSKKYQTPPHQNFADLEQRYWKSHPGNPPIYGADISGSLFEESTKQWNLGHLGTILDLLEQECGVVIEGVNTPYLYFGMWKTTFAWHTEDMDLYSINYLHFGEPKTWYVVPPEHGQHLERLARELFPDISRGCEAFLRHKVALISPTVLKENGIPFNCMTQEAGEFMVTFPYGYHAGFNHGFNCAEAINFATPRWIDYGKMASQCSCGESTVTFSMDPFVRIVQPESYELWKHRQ
Coupling enz = inhibits coupling enzyme system, counter-screen for aldolase hits; coupling enzyme system counterscreen, AmpLite Red fluorescence; AID 2472; actives 0.67% (n = 290,000); activity change, negative = inhibition, % at 58.2 µM, hits read low; in the data active = activity change below about -30%
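Coupling enzymes only (glyceraldehyde-3-phosphate) + compound, at 57.5 uM final, 10 min RT; add substrate/coupling/AmpLite Red mix, 20 min RT; fluorescence ex 525/em 598 nm. Actives flag coupling-system interference.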
ALDH1A1 inh = blocks purified human ALDH1A1 activity | Potency, µM (titrated, usually from 75.3 µM), inactives show at the highest dose activity, negative = inhibition, usual class: inhibitors | P00352 | Purified ALDH1A1, NADH fluorescence, propionaldehyde substrate | actives 7.3% (n = 220,000); active = well fitted inhibition curve with a large enough effect, not every such curve was filed as active; inconclusive = small, poorly fitted or top-dose-only effect, or another doubt; inactive = no such curve, though single readings can be large or run the other way;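 note: potency is the fitted concentration of half-maximal effect; plate controls were no enzyme wells and a reference inhibitor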
RGS12 GoLoco inh = inhibitors of human Gai1-RGS12 GoLoco interaction (red fluorophore); P63096; Gai1:RGS12 GoLoco peptide FP, rhodamine, 10 min; Potency, µM (top dose mostly 61.6 µM), inactives show at the highest dose activity, negative = inhibition, usual class: inhibitors; actives 0.44% (n = 230,000); AID 880; active = well fitted inhibition curve with a large enough effect, not every such curve was filed as active; inactive = no such curve, though single readings can be large or run the other way; note: potency is the fitted concentration of half-maximal effect; nearly all actives have a fitted effect of over 30% in size
Sfp inh = Sfp phosphopantetheinyl transferase inhibition; Potency, µM, inactives show largest response in the series, negative = inhibition, hits mostly inhibitors; actives 3.5% (n = 310,000); Q9F4F7; Biochemical Sfp PPTase activity, qHTS;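 note: the enzyme is Sfp with the accession as filed and its product quenches rhodamine fluorescence; potency is the fitted concentration of half-maximal effect; 0% = enzyme reaction without inhibitor and -100% = no enzyme wells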
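Compounds were incubated with enzyme (final 15 nM) for 15 min at room temperature before substrate addition started the reaction. Fluorescence at 525 nm excitation, 598 nm emission was recorded immediately and after 30 minutes.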
Starred values were filed as active, the others as inactive; ? = inconclusive; / = no result given; [ ] = remark or other dose. An excerpt weighted towards active compounds, which were near 8.5% of everything screened. Unless noted, calls come from the whole dose curve; as a rule, active = well fitted curve in the direction sought with a large enough effect; inconclusive = small, poorly fitted or top-dose-only effect, or another doubt; inactive = no such curve, though single readings can be large; an effect the other way counts as inactive or inconclusive. Unless noted, % is set by controls: 0 for no effect and ±100 for the full control effect.

SMILES	NPSR antagonist	JMJD2E inh	Coupling enz	ALDH1A1 inh	RGS12 GoLoco inh	Sfp inh
Nc1nc(-c2ccc([N+](=O)[O-])cc2)cs1	9.9%[46.1 µM]	-3.2%	0.8	-6.3%	/	9.1%
CCOc1ccc(N(C(=O)Cn2nnc3ccccc32)C(C(=O)NC(C)(C)CC)c2cccn2C)cc1 (configuration not stated)	-16.9%[46.1 µM]	0.4%	-0.4	0.3%	2.6%	25.4%
CC12CCC=CC1C(c1ccc3ccccc3c1C=Cc1ccccc1)N(Cc1ccccc1)C2=O (configuration not stated)	/	/	-1.6	/	/	-0.3%
COc1ccc(C2=Nc3ccccc3OC2)cc1	-15.2%[46.1 µM]	?	-0.3	22.4µM*	10.2%	-19.0%
COC(=O)C1(C(=O)OC)CC2=CC(CC2=O)Cc2ccccc2[C@@H]1C[N+](=O)[O-] (some centres not stated)	/	-4.2%	0.5	9.5%	22.4µM*	12.1%
O=C(c1ccccc1F)N1CCN(c2ccc([N+](=O)[O-])c(N3CCOCC3)c2)CC1	-13.0%	3.4%	6.1	0.708µM*	9.8%	-5.0%
Cc1ccc(S(=O)(=O)N2CCN(CC(=O)N/N=C\c3ccc(O)c(O)c3)CC2)cc1	0.3%	15.8µM*	-6.2	/	-11.2%	?
CC1CC=CC2C1C(=O)N(Cc1ccccc1)C2c1ccc(-c2ccc(F)cc2)cc1F (configuration not stated)	/	/	1.8	/	/	?
CCN(Cc1ccccc1)C(=O)c1cc2c(OC)c(OC)c(OC)cc2[nH]1	/	/	1.0	/	/	2.3%
CCOC(=O)Cc1csc(NC(=O)NC2(C(F)(F)F)Oc3ccccc3O2)n1	-24.8%[46.1 µM]	?	-6.7	-15.8%	9.3%	44.7µM*
CC(C)c1cccc2nc3c(c([Si](C)(C)C(C)(C)C)c12)Cn1c-3cccc1=O	/	?	-23.4	?	11.4%	79.4µM*
C/C(=N\NC(=O)c1ccc(-c2ccccc2)cc1)c1cccc(N)c1	-18.7%	5.7%	-0.4	22.4µM*	2.0%	3.6%
CCn1c(SCC(=O)NC2CCCC2)nnc1C(C)NC(=O)c1ccccc1Br (configuration not stated)	/	/	1.2	/	/	13.3%
CC(C)c1nnc(NC(=O)CCC(=O)N2CCC(Cc3ccccc3)CC2)s1	/	/	/	/	/	11.2%
COc1ccc(NC(=O)CSc2nc3ccccc3c(=O)n2CCCN2CCCCC2)c(OC)c1	-2.9%[46.1 µM]	-1.8%	1.3	10µM*	7.4%	-21.6%
Cc1nc(N[C@@H](Cc2c[nH]c3ccccc23)C(=O)O)c2oc3ccccc3c2n1	-17.6%[46.1 µM]	-13.8%	2.6	-55.3%	-17.9%	11.6%
O=C(c1ccc(=O)oc1)N1CCCc2ccccc21	-10.3%[46.1 µM]	14.1µM*	-2.7	10µM*	89.7%	?
Cc1cccc(NC(=O)CSc2nnc(CNC(=O)c3ccc(S(=O)(=O)N(C)C)cc3)n2-c2ccccc2)c1	1.1%	0.5%	3.1	7.08µM*	8.1%	5.0%
CCOC(=O)c1sc(=NC(=O)c2ccc(S(=O)(=O)N3CC(C)OC(C)C3)cc2)n(C)c1C (configuration not stated)	10µM*	4.6%	0.2	-1.0%	/	13.2%
Cc1ccc(-c2noc(C3CCCN(C(=O)c4ccccc4)C3)n2)o1 (configuration not stated)	-12.8%[46.1 µM]	-2.3%	5.7	14.1µM*	-24.3%	-13.9%
CCC1=C2CC[C@H]3C(=O)N(CC)C(=O)[C@H]3[C@H]2[C@@]2(C)C(=NCC(=O)OC)OC(=O)N2C1=O	/	-4.6%	-0.1	8.4%	1.0%	22.5%
CC1=C(C(=O)Nc2ccccc2C)C(c2cccs2)NC(=S)N1 (configuration not stated)	9.6%	-10.2%	1.5	12.6µM*	4.4%	4.0%
COc1ncc2nc(-c3ccc(F)cc3)c(=O)n(C)c2n1	/	/	-0.3	?	21.2%	4.3%
NCCO/C=C/[C@H](N)C(=O)O	/	/	/	/	-0.4%	-4.6%
Cc1ccc(/C=C(\C#N)C(=O)Nc2ccccn2)o1	-33.2%	-27.9%	0.7	-6.3%	12.8%	4.4%
CCOCC(=O)Nc1nc2ccc(OCC)cc2s1	-16.2%[46.1 µM]	-1.6%	3.7	15.8µM*	-2.2%	10.7%
Cc1cc(=O)[nH]c2cc3oc4ccccc4c3cc12	/	/	/	-2.3%[13.5 µM]	3.3%[14.2 µM]	/
COc1ccc(C(=O)C2CCN(C(=O)Nc3ccccc3C)CC2)cc1	/	/	10.4	/	/	2.8%
CN1CCN(C(c2ccccn2)c2cc(Cl)c3cccnc3c2O)CC1 (configuration not stated)	-32.6%	25.1µM*	-7.2	10µM*	-0.5%	31.6µM*
COc1ccc2nc(N(Cc3ccccc3)C(=O)CCNC(C)=O)sc2c1	/	/	/	/	/	6.0%
